For 98 molecules, Potency results are on record in ChEMBL document CHEMBL1201862, “PubChem BioAssay data set” (2004).

The campaign covered roughly 400,000 compounds. About 2,100 (0.53%) were called active. About 14% were inconclusive and are not listed. The sample holds actives, similar compounds and a random draw of the others, so the mix is not that of the screen. The rule behind the calls is not given here.

For this assay, the target named is Ataxin-2 (Homo sapiens) (UniProt Q99700). Put plainly: qHTS for Inhibitors of ATXN expression. The format is functional. For orientation: In qHTS, concentration-response curves come from the screen itself.
Sequence of Ataxin-2 (Homo sapiens) (Q99700 whole entry): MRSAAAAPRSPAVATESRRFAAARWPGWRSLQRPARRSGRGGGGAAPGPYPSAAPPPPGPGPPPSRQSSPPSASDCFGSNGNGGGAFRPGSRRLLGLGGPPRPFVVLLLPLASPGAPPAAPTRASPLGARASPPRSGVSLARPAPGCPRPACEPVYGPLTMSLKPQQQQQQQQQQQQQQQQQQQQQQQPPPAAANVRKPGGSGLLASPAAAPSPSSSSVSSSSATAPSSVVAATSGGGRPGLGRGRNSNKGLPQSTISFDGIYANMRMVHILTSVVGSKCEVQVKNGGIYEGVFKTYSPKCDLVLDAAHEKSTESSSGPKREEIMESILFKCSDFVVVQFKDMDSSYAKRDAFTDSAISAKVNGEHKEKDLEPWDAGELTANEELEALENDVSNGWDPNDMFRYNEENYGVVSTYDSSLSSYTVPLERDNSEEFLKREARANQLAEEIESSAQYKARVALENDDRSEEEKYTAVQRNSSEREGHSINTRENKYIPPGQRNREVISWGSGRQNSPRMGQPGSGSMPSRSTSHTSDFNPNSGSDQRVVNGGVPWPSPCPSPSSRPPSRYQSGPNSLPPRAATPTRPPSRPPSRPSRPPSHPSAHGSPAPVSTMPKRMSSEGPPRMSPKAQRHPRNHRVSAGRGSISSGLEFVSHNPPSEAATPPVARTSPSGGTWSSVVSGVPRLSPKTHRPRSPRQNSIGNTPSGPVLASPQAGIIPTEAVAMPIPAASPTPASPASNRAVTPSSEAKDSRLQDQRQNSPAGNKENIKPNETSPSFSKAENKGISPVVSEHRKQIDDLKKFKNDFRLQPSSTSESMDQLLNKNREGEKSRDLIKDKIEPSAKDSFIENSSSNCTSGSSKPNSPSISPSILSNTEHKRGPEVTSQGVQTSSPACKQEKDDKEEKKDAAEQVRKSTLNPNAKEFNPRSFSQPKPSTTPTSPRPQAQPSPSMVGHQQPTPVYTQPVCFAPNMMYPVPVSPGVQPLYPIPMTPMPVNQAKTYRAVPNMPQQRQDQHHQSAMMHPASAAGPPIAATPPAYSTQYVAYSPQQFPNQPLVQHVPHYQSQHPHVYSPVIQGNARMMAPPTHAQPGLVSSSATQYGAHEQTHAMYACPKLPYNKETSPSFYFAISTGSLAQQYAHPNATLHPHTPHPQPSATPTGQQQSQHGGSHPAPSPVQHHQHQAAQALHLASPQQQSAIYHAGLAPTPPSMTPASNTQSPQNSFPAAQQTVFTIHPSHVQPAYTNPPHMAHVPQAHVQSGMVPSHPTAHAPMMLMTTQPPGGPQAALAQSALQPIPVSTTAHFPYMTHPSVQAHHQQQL
For the molecule `COc1ccc(NC(S)=Nc2ccc3nsnc3c2)cc1`, the Potency result was “inactive”.
Consider `COc1cccc(/C=C/c2nc(C#N)c(N3CCCCCC3)o2)c1`, for which the Potency entry is “inactive”.
As for `Cc1ccc(NCc2nnc(SCC(=O)O)n2-c2ccc(C)cc2)cc1`, the Potency result is “inactive”.
Take `OCCN1CCN(c2ncnc3c2ncn3[C@H]2CN(Cc3ccc(-c4ccccc4)cc3)C[C@@H](CO)O2)CC1`: the Potency is 39.8 µM (active).
For the molecule `CC1CCCCC1NC(=O)COC(=O)c1c2c(nc3ccccc13)/C(=C\c1ccco1)CC2` (stereo not drawn), the Potency result is “inactive”.
Next, `CCOc1cccc2sc(NN)nc12`: “inactive”; `Cc1onc(C(=O)NC2CCCCC2)c1[N+](=O)[O-]`: “inactive”; `Cc1cc(C(=O)NNc2c(Cl)cccc2Cl)no1`: “inactive”.
In the case of `Cc1ccc(NC(=O)CN2C(=O)S/C(=C\c3ccc(-c4cccc(C(=O)O)c4C)o3)C2=O)cc1C` it was “inactive”; in that of `O=C(O)c1ccc(CN2C(=O)c3cccc4c([N+](=O)[O-])ccc(c34)C2=O)cc1`, “inactive”.
`Nc1c(C(=O)Nc2ccccc2F)sc2nc(-c3cccnc3)ccc12`: the Potency entry is “inactive”.
For the molecule `CCN(CC)c1ccc2cc(S(=O)(=O)c3ccc(C)cc3)c(=O)oc2c1`, the Potency result is “inactive”.
As to `COC(=O)c1cc(=O)n(-c2ccc(F)cc2)/c(=N/c2ccc(F)cc2)s1`, the Potency is 23.8 µM (active).
Consider `Cc1cc(OCC(=O)OCC(=O)NC2CCCCCC2)ccc1Cl`, for which the Potency entry is “inactive”.
Take `COc1ccc(C(=O)/C=C/c2ccc(O)cc2)c(O)c1C/C=C(\C)CCC=C(C)C`: the Potency was 39.8 µM (active).
Regarding `Cc1ccc(-n2c(N)c(C(=O)Nc3c(C)n(C)n(-c4ccccc4)c3=O)c3nc4ccccc4nc32)cc1`, the Potency was 21.2 µM (active).
In the case of `O=C(c1cccs1)N1CCN(C(=O)c2cccs2)C1=S` it was 39.8 µM (active); in that of `CCCCN(C(=O)c1ccc2ccccc2c1)c1c(N)n(CCCC)c(=O)[nH]c1=O`, “inactive”.
As to `Cc1c(N(C(=O)Cc2cccs2)C2(C(=O)NC3CCCC3)CCCCC2)c(=O)n(-c2ccccc2)n1C`, the Potency result was “inactive”.
Regarding `O=C(/C=C/Sc1ccccc1)c1ccc(Cl)cc1`, the Potency is 11.2 µM (active).
In the case of `CCCCCCc1cc2cc(S(=O)(=O)c3ccc(F)c(Cl)c3)c(=O)oc2cc1O` it was “inactive”.
As to `CCOc1cc(Br)c(C(C)NC(=O)c2cccnc2)cc1OCC` (stereo not drawn), the Potency entry was “inactive”.
`CCOC(=O)N1CCC2(CC1)C(C#N)=C(N)Oc1c2sc2nc(C)cc(C)c12`: the Potency was 25.1 µM (active).
For the molecule `O=CNc1ccc2c3c(cccc13)-c1ccccc1-2`, the Potency result was “inactive”.
Regarding `CCC(=O)Nc1sc2c(c1C(N)=O)CCN(Cc1ccccc1)C2`, the Potency result is “inactive”.
Take `C/C(=N\Nc1nc(C)c(C)s1)c1ccc([N+](=O)[O-])cc1`: the Potency was 37.7 µM (active).
For the molecule `CCOC(=O)Nc1c2ccccc2nc2ccccc12`, the Potency result was “inactive”.
Take `COc1cccc(N2CCc3c(C)nc4ccc(Cl)cc4c32)c1`: the Potency entry was “inactive”.
Consider `CC1CCN(C(=O)CCC(=O)Nc2nnc(C(F)(F)F)s2)CC1`, for which the Potency result is “inactive”.
As for `O=C(CSc1nccc(-c2cccs2)n1)Nc1cccc(Cl)c1Cl`, the Potency entry was “inactive”.
As to `C=CCNC(=S)N/N=C(\C)c1ccccn1`, the Potency is 2.51 µM (active).
In the case of `O=C(O)COc1ccccc1/C=N/Nc1ccc(S(=O)(=O)Nc2ccc(Cl)cc2)cc1[N+](=O)[O-]` it was “inactive”; in that of `N#Cc1c(-c2ccc(Cl)cc2)c2c([nH]c1=O)-c1ccccc1OC2`, “inactive”.
In the case of `CSc1nn(Cc2ccc(Cl)cc2)c(N(C(C)=O)C(C)=O)c1S(=O)(=O)c1ccccc1` it was 25.1 µM (active).
Turning to `CN(/N=C/c1cc(Cl)cc(Cl)c1O)C(=S)NC(C)(C)C`, the Potency entry is “inactive”.
Take `O=C(CCN1CCc2ccccc2C(O)(c2ccccc2)C1)c1ccc2c(c1)OCCO2` (stereo not drawn): the Potency is 39.8 µM (active).
With `Cc1ccc(C(=O)Nc2c(C)cc(-c3ccccc3)oc2=O)cc1`, the Potency result is “inactive”.
In the case of `CCOC(=O)c1c(NC(=O)c2ccno2)c2cc([N+](=O)[O-])ccc2n1C` it was “inactive”; in that of `COC(=O)c1cc2c(=O)n3ccccc3nc2n(Cc2cccnc2)c1=N`, “inactive”; in that of `CCOC(=O)N(C)[C@H]1C[C@H]2c3[nH]c4ccccc4c3CCN2C[C@H]1[C@H](C)O`, “inactive”.
In the case of `O=C(OCCN1C(=O)c2cccc3c(N4CCOCC4)ccc(c23)C1=O)c1ccc(Cl)cc1` it was “inactive”.
Take `CC1(C)C([N+](=O)[O-])C(c2ccc(F)cc2)NC(c2ccc(F)cc2)C1[N+](=O)[O-]` (stereo not drawn): the Potency entry is “inactive”.
In the case of `COc1ccc(-c2cc(=O)oc3c(C)c(O)c(CN(C)C)cc23)cc1` it was “inactive”; in that of `C=CC[C@H](CC(=O)N(CCO)Cc1ccccc1)C(=O)N[C@H](COC(=O)[C@@H](CC=C)Cc1ccc(F)cc1)Cc1ccccc1`, 22.4 µM (active); in that of `CC(C(=O)NCC1CCCCC1)N(C)CC(=O)Nc1ccc(N2CCOCC2)cc1` (stereo not drawn), “inactive”.
Take `Cc1cccc(C)c1NC(=O)CN(C)C(=O)c1cccc(NS(=O)(=O)c2ccccc2)c1`: the Potency entry was “inactive”.
In the case of `CC(C)(C)[S+]([O-])N1Cc2cc(C(=O)NCc3ccc4c(c3)OCO4)nc(-c3cccc(-c4cc5ccccc5o4)c3)c2[C@@H]1CCO` (stereo partly drawn) it was 31.6 µM (active).
Next, `C#CCOCCOCCOCCNc1nc(N2CCOCC2)nc(N2CCN(C(=O)[C@H]([C@@H](C)CC)n3cc([C@@H](N)Cc4ccc(O)cc4)nn3)CC2)n1`: 35.5 µM (active).
For the molecule `O=C(NCc1ccncc1)c1ccc(NS(=O)(=O)c2ccc(F)cc2)cc1`, the Potency result is “inactive”.
Next, `CN1C(=O)c2cccc3c(N(C)C)ccc(c23)C1=O`: “inactive”; `COc1ccccc1C(=O)Nc1nc2n(n1)C(c1ccc(F)cc1)C=C(c1ccc(Cl)cc1)N2` (stereo not drawn): “inactive”; `COc1ccc(C=CC(=O)c2ccc3cc(OC)c(OC)cc3c2)cc1OC`: “inactive”.
In the case of `O=S(=O)(c1ccc(Cl)c(C(F)(F)F)c1)N1CCN(c2ccccn2)CC1` it was “inactive”.
As to `COc1ccc(-c2csc(-c3cc4ccccc4oc3=N)n2)cc1`, the Potency entry was “inactive”.
As to `CC1=C(C)C(=O)N(C(C)CCc2ccccc2)C1=O` (stereo not drawn), the Potency entry was “inactive”.
On to `COc1cc(OC)c(OC)cc1C=Cc1ccc2ccccc2n1`, for which the Potency result is “inactive”.
Next, `Cc1nc2ccccc2nc1OCC(=O)Nc1ccc(F)cc1`: “inactive”; `COc1ccc(C2CC(c3ccc(OC)cc3OC(C)=O)=NN2C(=O)c2ccccc2)cc1` (stereo not drawn): “inactive”.
Turning to `O=C(Nc1ncccn1)c1cccc(Cl)c1`, the Potency entry was “inactive”.
Next, `Cc1ccc2c(Cl)cc(Cl)c(OCC(=O)NC(C)(C)C)c2n1`: “inactive”; `O=C(NCC1Cc2cccc(-c3cccnc3)c2O1)c1ccc2cc[nH]c2c1` (stereo not drawn): “inactive”; `COc1ccc(/C=C2/CCCC(CN(C)C)C2=O)cc1` (stereo not drawn): 13.4 µM (active).
As to `Cc1ccccc1CN1CCN(Cc2cc3ccccc3o2)CC1CCO` (stereo not drawn), the Potency was 8.44 µM (active).
For `O=C(NCCCn1ccnc1)C(=O)NCC1OCCN1S(=O)(=O)c1ccc(F)cc1` (stereo not drawn), the Potency result was “inactive”.
In the case of `COc1ccc(-n2c(-c3cccc(OC)c3)nc(=S)c3c2CCCC3)cc1` it was 25.1 µM (active); in that of `COc1ccc(/C=N/n2cnc3c4cc(C)ccc4nc-3c2O)cc1CN1CCCC1`, 39.8 µM (active).
Regarding `Cc1ccc(C2C=C(c3ccc(Cl)cc3)Nc3nc(NC(=O)c4ccco4)nn32)cc1` (stereo not drawn), the Potency entry is “inactive”.
Regarding `COc1cccc(NC(=O)CN2C(=O)c3cccc4cccc2c34)c1`, the Potency entry is “inactive”.
On to `Cc1nccc2cc3[nH]c4ccccc4c3cc12`, for which the Potency entry was “inactive”.
Take `O=C(C=P(c1ccccc1)(c1ccccc1)c1ccccc1)c1ccccc1-c1ccccc1C(=O)C=P(c1ccccc1)(c1ccccc1)c1ccccc1`: the Potency is 20 µM (active).
As for `COC(=O)c1c(C)[nH]c(C(=O)NCCc2ccc(S(N)(=O)=O)cc2)c1C`, the Potency entry is “inactive”.
With `c1ccc(CNc2ncnc3sc4c(c23)CCCC4)nc1`, the Potency result was “inactive”.
On to `COc1cccc(NC(=O)C2CCOC2=O)c1` (stereo not drawn), for which the Potency result was “inactive”.
Consider `CC(=O)Nc1ccc(S(=O)(=O)Nc2nc3nc(-c4ccccc4)cc(-c4ccccc4)n3n2)cc1`, for which the Potency result was “inactive”.
`O=S(=O)(NCCc1ccc(F)cc1)c1cccc2cccnc12`: the Potency entry is “inactive”.
Take `Cc1nc(-c2ccc(S(=O)(=O)Nc3cccc(S(N)(=O)=O)c3)s2)cs1`: the Potency entry is “inactive”.
In the case of `CN(C)c1ccccc1-c1cc(NC=O)c2ncc(-c3cccc(C(F)(F)F)c3)n2c1`, the Potency entry was “inactive”.
Turning to `CN1CCN(c2ccc(-c3ccc4ccccc4n3)cc2)CC1`, the Potency result is “inactive”.
In the case of `Nc1c(C(=O)NCc2ccc(Cl)cc2)sc2nc(-c3ccc(F)cc3)ccc12` it was “inactive”.
Next, `COc1ccc(OC)c(CN2CCN(Cc3cc(=O)oc4cc(O)ccc34)CC2)c1`: “inactive”; `CCOc1ccc(CN(C)CC(=O)Nc2cccc3ccccc23)cc1OC`: “inactive”; `COc1cccc2sc(Nc3nnc(-c4ccc(F)cc4)o3)nc12`: 31.6 µM (active).
Turning to `COc1cccc(CN(C)C(=O)c2cc(S(=O)(=O)N3CCCC3)ccc2C)c1OC`, the Potency result is “inactive”.
Regarding `COc1ccc(-c2ccc(CN3C(CC(C)C)C(=O)N(Cc4cn(CC5CCCCC5)nn4)CCS3(=O)=O)cc2)cn1` (stereo not drawn), the Potency was 10 µM (active).
In the case of `CC1CCCCN1S(=O)(=O)c1ccc(C(=O)N(CCCN(C)C)c2nc3ccc(Br)cc3s2)cc1` (stereo not drawn), the Potency is 39.8 µM (active).
`Cc1nc(NS(=O)(=O)c2ccccc2)sc1C(=O)NN`: the Potency entry was “inactive”.
Next, `C/C(=N\NC(=O)c1nc2ccccn2c1C)c1cc2ccccc2o1`: “inactive”; `COc1ccc(-c2cc(=O)oc3c4c(ccc23)OCN(Cc2cccc(OC)c2)C4)cc1`: “inactive”.
Regarding `COc1ccc(C2CC(c3ccncc3)=NN2c2ccc(S(N)(=O)=O)cc2)cc1` (stereo not drawn), the Potency result is “inactive”.
Consider `COc1cccc(-c2ccc3c(N)c(C(=O)Nc4cc(C(F)(F)F)ccc4OC)sc3n2)c1`, for which the Potency result was “inactive”.
For the molecule `COC(=O)c1scc(C)c1NC(=O)c1ccc(Cl)cc1`, the Potency result was “inactive”.
Turning to `Clc1ccc(-n2nnnc2Sc2ncnc3sccc23)cc1`, the Potency is 20 µM (active).
For the molecule `CCCC(=O)NCCc1nc2cc([N+](=O)[O-])ccc2n1C`, the Potency entry is “inactive”.
As to `CCN1C(=O)/C(=C\C=C2/C=CC=CN2CC)SC1=S`, the Potency is 20 µM (active).
In the case of `COc1cc(C2CC(=O)N(Cc3ccc(F)cc3)c3ccccc3S2)cc(OC)c1OC` (stereo not drawn) it was 28.2 µM (active).
Take `CCN(CC)c1ccc(/C=C/C(=O)C2C(=O)C=C(C)OC2=O)cc1` (stereo not drawn): the Potency entry was “inactive”.
Regarding `COc1ccc(CCNC2=CC(=O)N(c3ccc(F)cc3)C2=O)cc1`, the Potency entry is “inactive”.
For `COc1ccc(C(=O)/C(C#N)=N/Nc2ccc([N+](=O)[O-])cc2)cc1`, the Potency was 10 µM (active).
